Data on three compounds can be found in ChEMBL document CHEMBL1157539, “Thousands of chemical starting points for antimalarial lead identification” (Nature, 2010).

Holding throughout (assay type): functional
In assay [1] the test system is Plasmodium falciparum. Put plainly: GSK_TCMDC: Inhibition of Plasmodium falciparum 3D7 in whole red blood cells, using parasite LDH activity as an index of growth. Test compounds present at 2uM.
In assay [2] the test system is Plasmodium falciparum. In words: GSK_TCMDC: Inhibition of Plasmodium falciparum Dd2 in whole red blood cells, using parasite LDH activity as an index of growth. Test compounds present at 2uM.
In a further assay the test system is HepG2. Put plainly: GSK_TCMDC: Percent inhibition of human HepG2 cell line. Test compounds present at 10uM.

Structures are written as SMILES.

For the compound `Cc1[nH]c2ccc(NS(C)(=O)=O)cc2c1C1CCN(CC2CCN(C(=O)/C=C/c3ccc(Cl)c(Cl)c3)CC2)CC1`, the Inhibition in the assay on Plasmodium falciparum [1] came out at 99%; with Plasmodium falciparum [2], 83%; with HepG2, 15%.
For `O=C(c1ccccc1)C1CC1CN1CC=C(c2c[nH]c3ccccc23)CC1` (centres undefined), the Inhibition in the assay on Plasmodium falciparum [1] is listed as 95%; in the assay with Plasmodium falciparum [2] it was 73%; with HepG2 it was 4%.
For the compound `CCCCn1c(C)c(C(=O)OCC)c2cc(OC(C)=O)c(Br)cc21`, the Inhibition in the assay with Plasmodium falciparum [1] is recorded as 98%; in the assay with Plasmodium falciparum [2], 79%; in the assay with HepG2, 0%.
